Molecules are shown by their SMILES. Records with an inconclusive call do not appear. Activity calls are given as the source filed them. The call rests on the fitted dose curve; in most records, active means well fitted cell-killing curve with a large enough effect in the repeat runs; inconclusive means weak or mixed curves, or effect the other way; inactive means flat fitted curve, though single readings scatter.
On the % scale 0 is the no-effect control and ±100 the full control effect; potency means the concentration at half of the fitted maximal effect.

A short description of one test: cAMP Responsive Elements (CRE) small molecule antagonists, cell-based qHTS assay: qHTS cell viability counter screen (AID 2060913). Further: nearly all actives have a fitted effect of over 40% in size. The following applies: CRE-bla HEK293T viability, CellTiter-Glo luminescence, 5 h; series mostly up to 92.4 µM; viability change, negative = cytotoxic: at the top concentration. The procedure, abridged:
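HEK293T CRE-bla, 2,000 cells/well, 18 h preincubation; cpd in DMSO + NKH477 0.25 uM final, 3 h 37 C/5% CO2; LiveBLAzer 2 h RT, then CellTiter-Glo 30 min RT, luminescence.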
In the case of `CNC(=O)O/N=C/C(C)(C)S(C)=O` (stereo not given), the Potency result was “inactive”.

On to `CC(c1ccc(O)cc1)(c1ccc(O)cc1)c1ccc(O)cc1`, for which the “viability change, negative = cytotoxic” value was -13.2% (inactive).

On to `N#CCNCC#N`, for which the “viability change, negative = cytotoxic” value is 5.26% (inactive).

With `NCCc1ccc(O)cc1`, the Potency entry is “inactive”.

For `O=[N+]([O-])c1ccc2c3c(cccc13)CC2`, the “viability change, negative = cytotoxic” value is 2.31% (inactive).

Consider `II`, for which the “viability change, negative = cytotoxic” value was -15.9% (inactive).

With `CCCSP(=S)(OCC)Oc1ccc(Cl)cc1Cl` (stereo not given), the “viability change, negative = cytotoxic” value is -22.4% (inactive).

For the compound `N#CCCC#N`, the “viability change, negative = cytotoxic” value is -5.59% (inactive).

For the compound `C/C=C/CC#N`, the “viability change, negative = cytotoxic” value is 0.707% (inactive).

Take `CCOP(=S)(OCC)Oc1ncn(-c2ccccc2)n1`: the “viability change, negative = cytotoxic” value is -2.24% (inactive).

Turning to `Cc1cc(Cl)ccc1OCCCC(=O)O`, the “viability change, negative = cytotoxic” value is 3.21% (inactive).

With `CN1CSC(=S)N(C)C1`, the Potency entry is “inactive”.

As for `O=P(Cl)(Cl)Cl`, the “viability change, negative = cytotoxic” value is -4.83% (inactive).

On to `Nc1ccc2ccccc2c1`, for which the Potency result is “inactive”.

Take `Cc1cc(O)ccc1Cl`: the Potency result was “inactive”.

As for `OCC(O)CCl` (stereo not given), the Potency result was “inactive”.

With `CN(C)CCc1c[nH]c2cccc(O)c12`, the “viability change, negative = cytotoxic” value was 0.405% (inactive).

Take `CC#C[C@]1(O)CC[C@H]2[C@@H]3C[C@H](C)C4=CC(=O)CC[C@]4(C)[C@H]3CC[C@@]21C`: the “viability change, negative = cytotoxic” value was 2.7% [at 42.5 µM] (inactive).

As for `N#CC(c1ccccc1)c1ccccc1`, the Potency entry is “inactive”.

`Cc1ccccc1[N+](=O)[O-]`: the Potency result is “inactive”.

`CC(C)=CC1C(C(=O)OCc2coc(Cc3ccccc3)c2)C1(C)C` (stereo not given): the Potency entry was “inactive”.

Regarding `O=CC=O`, the “viability change, negative = cytotoxic” value is 14.1% (inactive).

For the compound `CCO/N=C(\CC)C1=C(O)CC(c2c(C)cc(C)cc2C)CC1=O` (stereo not given), the “viability change, negative = cytotoxic” value is 9.28% (inactive).

Turning to `COC(C)(C)CCCC(C)C/C=C/C(C)=C/C(=O)OC(C)C` (stereo not given), the Potency entry is “inactive”.

In the case of `CC(=O)Nc1ccc2c(c1)Cc1ccccc1-2`, the “viability change, negative = cytotoxic” value is -4.22% (inactive).

Consider `CC(=[OH+])/C=C(/C)[O-].CC(=[OH+])/C=C(\C)[O-].CC(=[OH+])/C=C(\C)[O-].[Fe]`, for which the “viability change, negative = cytotoxic” value is 18% (inactive).

Turning to `CC(C)c1ccc(CO)cc1`, the Potency result was “inactive”.

As for `CON(C)C(=O)Nc1ccc(Br)c(Cl)c1`, the “viability change, negative = cytotoxic” value was 3.25% (inactive).

As for `O=P(O)(Oc1ccccc1)Oc1ccccc1`, the “viability change, negative = cytotoxic” value is 4.29% (inactive).

For the compound `COc1cnc(OC)n2nc(NS(=O)(=O)c3c(OCC(F)F)cccc3C(F)(F)F)nc12`, the “viability change, negative = cytotoxic” value was 3.03% (inactive).

`CCCCCCCCCCCC(=O)O`: the Potency entry was “inactive”.

With `CCOP(=O)(OCC)OP(=O)(OCC)OCC`, the “viability change, negative = cytotoxic” value was -0.496% (inactive).

Consider `BrCC1CO1` (stereo not given), for which the “viability change, negative = cytotoxic” value is 1.81% (inactive).

Consider `S=C=S`, for which the “viability change, negative = cytotoxic” value is 6.15% (inactive).

Take `COC[C@@H](NC(C)=O)C(=O)NCc1ccccc1`: the “viability change, negative = cytotoxic” value is 6.45% [at 42.5 µM] (inactive).

Consider `CCCCCCCCCCCCCCCCCCn1cc[n+](C)c1`, for which the Potency was 27.1 µM (active).

In the case of `CNC(C)Cc1ccc2c(c1)OCO2` (stereo not given), the “viability change, negative = cytotoxic” value is 0.287% (inactive).

For `CC(C)(C)OC(=O)c1ncn2c1[C@@H]1CCCN1C(=O)c1c(Br)cccc1-2`, the “viability change, negative = cytotoxic” value is 0.159% [at 42.5 µM] (inactive).

In the case of `[N-]=[N+]=[N-]`, the Potency result was “inactive”.

Regarding `CC(=O)OC(c1ccccc1)C(Cl)(Cl)Cl` (stereo not given), the “viability change, negative = cytotoxic” value was 2.13% (inactive).

Another test is described as follows: cAMP Responsive Elements (CRE) small molecule agonists, cell-based qHTS assay: qHTS cell viability counter screen (AID 2060914).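 Further: viability read after 3 h of compound exposure; nearly all actives have a fitted effect of over 50% in size.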 Particulars: CRE-bla HEK293T viability, CellTiter-Glo luminescence, 5 h; series mostly up to 92.4 µM; activity change, negative = cytotoxicity: at the top concentration. The procedure, abridged: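 CRE-bla HEK 293T cells, plated 18 h at 37 °C, were exposed to compounds for 3 h at 37 °C/5% CO2. Viability was then measured in the same wells by CellTiter-Glo luminescence after 30 min at room temperature.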
Background: In qHTS, concentration-response curves come from the screen itself.
As to `CNC(=O)O/N=C/C(C)(C)S(C)=O` (stereo not given), the Potency entry was “inactive”.

On to `CC(c1ccc(O)cc1)(c1ccc(O)cc1)c1ccc(O)cc1`, for which the “activity change, negative = cytotoxicity” value is 14.8% (inactive).

As to `N#CCNCC#N`, the “activity change, negative = cytotoxicity” value is 22.6% (inactive).

On to `NCCc1ccc(O)cc1`, for which the Potency result is “inactive”.

As to `O=[N+]([O-])c1ccc2c3c(cccc13)CC2`, the “activity change, negative = cytotoxicity” value is -2.76% (inactive).

`II`: the “activity change, negative = cytotoxicity” value was -14.7% (inactive).

`CCCSP(=S)(OCC)Oc1ccc(Cl)cc1Cl` (stereo not given): the “activity change, negative = cytotoxicity” value was -11.7% (inactive).

With `N#CCCC#N`, the “activity change, negative = cytotoxicity” value is -6.55% (inactive).

For the compound `C/C=C/CC#N`, the “activity change, negative = cytotoxicity” value was -11.5% (inactive).

On to `CCOP(=S)(OCC)Oc1ncn(-c2ccccc2)n1`, for which the “activity change, negative = cytotoxicity” value is -1.73% (inactive).

For the compound `Cc1cc(Cl)ccc1OCCCC(=O)O`, the Potency result is “inactive”.

On to `CN1CSC(=S)N(C)C1`, for which the Potency entry was “inactive”.

Turning to `O=P(Cl)(Cl)Cl`, the “activity change, negative = cytotoxicity” value was -10.9% (inactive).

Turning to `Nc1ccc2ccccc2c1`, the Potency entry is “inactive”.

With `Cc1cc(O)ccc1Cl`, the Potency result was “inactive”.

For `OCC(O)CCl` (stereo not given), the Potency result was “inactive”.

As for `CN(C)CCc1c[nH]c2cccc(O)c12`, the “activity change, negative = cytotoxicity” value is -1.74% (inactive).

Consider `CC#C[C@]1(O)CC[C@H]2[C@@H]3C[C@H](C)C4=CC(=O)CC[C@]4(C)[C@H]3CC[C@@]21C`, for which the “activity change, negative = cytotoxicity” value was -10.1% [at 42.5 µM] (inactive).

Take `N#CC(c1ccccc1)c1ccccc1`: the Potency entry is “inactive”.

Turning to `Cc1ccccc1[N+](=O)[O-]`, the Potency result was “inactive”.

As for `CC(C)=CC1C(C(=O)OCc2coc(Cc3ccccc3)c2)C1(C)C` (stereo not given), the “activity change, negative = cytotoxicity” value was -13.2% (inactive).

Take `O=CC=O`: the “activity change, negative = cytotoxicity” value was 21% (inactive).

`CCO/N=C(\CC)C1=C(O)CC(c2c(C)cc(C)cc2C)CC1=O` (stereo not given): the “activity change, negative = cytotoxicity” value is 6.04% (inactive).

For `COC(C)(C)CCCC(C)C/C=C/C(C)=C/C(=O)OC(C)C` (stereo not given), the Potency entry was “inactive”.

Turning to `CC(=O)Nc1ccc2c(c1)Cc1ccccc1-2`, the “activity change, negative = cytotoxicity” value is -0.201% (inactive).

With `CC(=[OH+])/C=C(/C)[O-].CC(=[OH+])/C=C(\C)[O-].CC(=[OH+])/C=C(\C)[O-].[Fe]`, the “activity change, negative = cytotoxicity” value was 6.78% (inactive).

Consider `CC(C)c1ccc(CO)cc1`, for which the Potency result is “inactive”.

In the case of `CON(C)C(=O)Nc1ccc(Br)c(Cl)c1`, the “activity change, negative = cytotoxicity” value is -7.24% (inactive).

Consider `O=P(O)(Oc1ccccc1)Oc1ccccc1`, for which the “activity change, negative = cytotoxicity” value is -10.2% (inactive).

`COc1cnc(OC)n2nc(NS(=O)(=O)c3c(OCC(F)F)cccc3C(F)(F)F)nc12`: the “activity change, negative = cytotoxicity” value was 4.27% (inactive).

Regarding `CCCCCCCCCCCC(=O)O`, the Potency entry was “inactive”.

Take `CCOP(=O)(OCC)OP(=O)(OCC)OCC`: the “activity change, negative = cytotoxicity” value was 11.9% (inactive).

In the case of `BrCC1CO1` (stereo not given), the “activity change, negative = cytotoxicity” value was 1.32% (inactive).

For the compound `S=C=S`, the “activity change, negative = cytotoxicity” value was 0.988% (inactive).

As to `COC[C@@H](NC(C)=O)C(=O)NCc1ccccc1`, the “activity change, negative = cytotoxicity” value is -25.1% [at 42.5 µM] (inactive).

Regarding `CCCCCCCCCCCCCCCCCCn1cc[n+](C)c1`, the Potency is 30.5 µM (active).

Regarding `CNC(C)Cc1ccc2c(c1)OCO2` (stereo not given), the “activity change, negative = cytotoxicity” value was -1.25% (inactive).

Regarding `CC(C)(C)OC(=O)c1ncn2c1[C@@H]1CCCN1C(=O)c1c(Br)cccc1-2`, the “activity change, negative = cytotoxicity” value was 9.17% [at 42.5 µM] (inactive).

In the case of `[N-]=[N+]=[N-]`, the Potency result was “inactive”.

On to `CC(=O)OC(c1ccccc1)C(Cl)(Cl)Cl` (stereo not given), for which the “activity change, negative = cytotoxicity” value is -1.1% (inactive).
